Of roughly 7,900 targets only a part is listed; those with a hit were picked by preference. About 0.6% of all pairs of compound and target were hits. Unmarked numbers belong to inactive results.

Chain of UniProt O75822 (O75822 whole entry, looked up): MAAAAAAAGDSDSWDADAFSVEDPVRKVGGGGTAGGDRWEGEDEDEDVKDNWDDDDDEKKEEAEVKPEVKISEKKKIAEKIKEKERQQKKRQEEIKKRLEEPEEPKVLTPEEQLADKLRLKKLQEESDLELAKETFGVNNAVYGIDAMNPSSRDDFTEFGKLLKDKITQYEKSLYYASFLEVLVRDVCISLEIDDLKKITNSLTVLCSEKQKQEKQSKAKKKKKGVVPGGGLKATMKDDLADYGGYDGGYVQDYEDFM
Chain of UniProt Q8N3D4 (Q8N3D4 whole entry, looked up): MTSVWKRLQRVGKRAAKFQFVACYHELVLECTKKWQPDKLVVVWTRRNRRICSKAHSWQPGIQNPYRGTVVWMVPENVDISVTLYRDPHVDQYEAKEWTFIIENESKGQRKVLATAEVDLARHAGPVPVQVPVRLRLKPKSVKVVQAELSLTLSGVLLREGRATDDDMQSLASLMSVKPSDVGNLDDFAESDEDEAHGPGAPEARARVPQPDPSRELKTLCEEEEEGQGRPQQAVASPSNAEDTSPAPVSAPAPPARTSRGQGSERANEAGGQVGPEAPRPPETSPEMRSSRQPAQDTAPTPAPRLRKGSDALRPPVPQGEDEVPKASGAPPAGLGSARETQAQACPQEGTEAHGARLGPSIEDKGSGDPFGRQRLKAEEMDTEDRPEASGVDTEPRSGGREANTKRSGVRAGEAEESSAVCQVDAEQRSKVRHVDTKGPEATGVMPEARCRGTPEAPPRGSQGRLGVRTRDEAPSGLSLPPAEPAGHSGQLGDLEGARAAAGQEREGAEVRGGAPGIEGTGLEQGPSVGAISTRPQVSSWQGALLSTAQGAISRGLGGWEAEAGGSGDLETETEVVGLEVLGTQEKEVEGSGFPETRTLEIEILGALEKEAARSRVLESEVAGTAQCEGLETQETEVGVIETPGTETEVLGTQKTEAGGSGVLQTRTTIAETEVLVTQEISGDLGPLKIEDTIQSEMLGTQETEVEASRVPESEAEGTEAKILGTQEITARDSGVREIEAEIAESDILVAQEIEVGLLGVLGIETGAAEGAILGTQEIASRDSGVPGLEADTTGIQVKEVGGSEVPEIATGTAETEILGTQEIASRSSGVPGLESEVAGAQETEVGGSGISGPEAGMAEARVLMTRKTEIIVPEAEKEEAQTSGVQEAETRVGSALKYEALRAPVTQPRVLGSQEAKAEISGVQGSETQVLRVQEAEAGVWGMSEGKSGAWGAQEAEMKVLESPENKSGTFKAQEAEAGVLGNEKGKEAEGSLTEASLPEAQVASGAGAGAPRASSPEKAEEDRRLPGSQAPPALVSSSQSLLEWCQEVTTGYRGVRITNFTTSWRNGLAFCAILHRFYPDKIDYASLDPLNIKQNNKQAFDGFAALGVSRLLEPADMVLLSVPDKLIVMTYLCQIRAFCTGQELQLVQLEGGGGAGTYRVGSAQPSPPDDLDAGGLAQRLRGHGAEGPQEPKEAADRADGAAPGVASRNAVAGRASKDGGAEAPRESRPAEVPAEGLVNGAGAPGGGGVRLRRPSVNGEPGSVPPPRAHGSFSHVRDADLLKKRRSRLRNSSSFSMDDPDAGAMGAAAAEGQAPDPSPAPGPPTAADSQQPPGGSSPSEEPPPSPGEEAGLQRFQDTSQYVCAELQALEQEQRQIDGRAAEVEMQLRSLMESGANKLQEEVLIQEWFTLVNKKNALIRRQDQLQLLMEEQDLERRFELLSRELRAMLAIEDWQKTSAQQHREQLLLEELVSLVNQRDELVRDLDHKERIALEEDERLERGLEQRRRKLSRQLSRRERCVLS
Chain of UniProt P32519 (P32519 whole entry, looked up): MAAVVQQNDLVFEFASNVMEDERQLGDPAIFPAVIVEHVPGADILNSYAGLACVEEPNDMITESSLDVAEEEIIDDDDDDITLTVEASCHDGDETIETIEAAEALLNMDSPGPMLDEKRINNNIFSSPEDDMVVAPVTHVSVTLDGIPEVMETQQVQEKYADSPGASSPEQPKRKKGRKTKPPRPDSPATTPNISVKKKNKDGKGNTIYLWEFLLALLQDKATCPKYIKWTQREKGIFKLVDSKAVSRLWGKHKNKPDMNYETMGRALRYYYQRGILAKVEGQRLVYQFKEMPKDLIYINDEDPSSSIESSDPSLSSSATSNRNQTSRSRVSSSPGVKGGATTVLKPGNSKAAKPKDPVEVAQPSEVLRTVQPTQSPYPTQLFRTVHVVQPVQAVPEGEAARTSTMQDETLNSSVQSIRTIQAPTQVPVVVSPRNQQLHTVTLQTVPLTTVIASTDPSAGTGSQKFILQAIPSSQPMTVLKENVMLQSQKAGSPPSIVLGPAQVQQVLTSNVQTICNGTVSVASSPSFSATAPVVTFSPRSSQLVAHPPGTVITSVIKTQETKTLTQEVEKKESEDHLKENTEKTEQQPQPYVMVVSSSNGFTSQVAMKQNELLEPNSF
Chain of UniProt Q03468 (Q03468 whole entry, looked up): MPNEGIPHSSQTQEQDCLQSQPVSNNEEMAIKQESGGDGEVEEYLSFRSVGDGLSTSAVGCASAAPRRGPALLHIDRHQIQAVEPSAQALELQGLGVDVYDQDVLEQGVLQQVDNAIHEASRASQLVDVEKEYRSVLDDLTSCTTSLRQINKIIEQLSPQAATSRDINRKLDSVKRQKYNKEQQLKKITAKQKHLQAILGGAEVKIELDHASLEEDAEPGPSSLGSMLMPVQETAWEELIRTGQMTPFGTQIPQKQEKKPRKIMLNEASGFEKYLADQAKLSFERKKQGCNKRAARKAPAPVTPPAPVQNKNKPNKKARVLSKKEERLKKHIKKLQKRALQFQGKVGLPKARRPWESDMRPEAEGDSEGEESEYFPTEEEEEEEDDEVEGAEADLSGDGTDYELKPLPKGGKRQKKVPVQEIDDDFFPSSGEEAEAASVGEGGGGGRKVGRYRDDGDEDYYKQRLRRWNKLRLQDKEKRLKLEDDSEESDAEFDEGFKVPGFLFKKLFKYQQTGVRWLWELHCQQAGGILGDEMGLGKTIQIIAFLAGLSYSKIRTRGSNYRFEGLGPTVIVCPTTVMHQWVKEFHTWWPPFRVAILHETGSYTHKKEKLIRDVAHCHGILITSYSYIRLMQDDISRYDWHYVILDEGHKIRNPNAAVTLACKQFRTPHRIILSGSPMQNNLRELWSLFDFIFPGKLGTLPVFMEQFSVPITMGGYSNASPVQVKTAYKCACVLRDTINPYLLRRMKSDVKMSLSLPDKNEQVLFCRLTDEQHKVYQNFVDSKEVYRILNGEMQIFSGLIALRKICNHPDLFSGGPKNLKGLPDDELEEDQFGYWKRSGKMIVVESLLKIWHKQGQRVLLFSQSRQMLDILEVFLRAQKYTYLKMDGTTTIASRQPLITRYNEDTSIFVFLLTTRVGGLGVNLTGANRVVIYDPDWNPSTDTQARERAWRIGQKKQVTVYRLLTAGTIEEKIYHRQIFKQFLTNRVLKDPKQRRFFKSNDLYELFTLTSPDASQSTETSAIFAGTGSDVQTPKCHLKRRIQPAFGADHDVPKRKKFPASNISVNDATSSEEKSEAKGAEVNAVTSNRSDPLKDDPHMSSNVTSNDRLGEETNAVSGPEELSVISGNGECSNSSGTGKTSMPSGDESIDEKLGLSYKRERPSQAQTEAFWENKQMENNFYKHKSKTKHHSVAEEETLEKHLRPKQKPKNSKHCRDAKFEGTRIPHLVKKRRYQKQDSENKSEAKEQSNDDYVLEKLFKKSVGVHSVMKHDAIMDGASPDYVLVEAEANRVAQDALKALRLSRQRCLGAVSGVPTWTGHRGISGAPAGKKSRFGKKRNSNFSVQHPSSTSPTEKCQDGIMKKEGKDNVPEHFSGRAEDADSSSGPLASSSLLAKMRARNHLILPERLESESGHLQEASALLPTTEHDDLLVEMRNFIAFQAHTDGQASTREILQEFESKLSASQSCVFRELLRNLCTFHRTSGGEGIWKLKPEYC
Chain of UniProt P98173 (P98173 whole entry, looked up): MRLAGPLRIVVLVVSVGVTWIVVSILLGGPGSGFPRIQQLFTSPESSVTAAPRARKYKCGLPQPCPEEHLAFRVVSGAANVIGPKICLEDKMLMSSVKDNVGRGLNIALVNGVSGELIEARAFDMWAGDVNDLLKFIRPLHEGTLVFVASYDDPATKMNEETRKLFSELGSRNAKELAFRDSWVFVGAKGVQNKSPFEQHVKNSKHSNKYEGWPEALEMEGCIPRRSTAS
Chain of UniProt Q96G46 (Q96G46 whole entry, looked up): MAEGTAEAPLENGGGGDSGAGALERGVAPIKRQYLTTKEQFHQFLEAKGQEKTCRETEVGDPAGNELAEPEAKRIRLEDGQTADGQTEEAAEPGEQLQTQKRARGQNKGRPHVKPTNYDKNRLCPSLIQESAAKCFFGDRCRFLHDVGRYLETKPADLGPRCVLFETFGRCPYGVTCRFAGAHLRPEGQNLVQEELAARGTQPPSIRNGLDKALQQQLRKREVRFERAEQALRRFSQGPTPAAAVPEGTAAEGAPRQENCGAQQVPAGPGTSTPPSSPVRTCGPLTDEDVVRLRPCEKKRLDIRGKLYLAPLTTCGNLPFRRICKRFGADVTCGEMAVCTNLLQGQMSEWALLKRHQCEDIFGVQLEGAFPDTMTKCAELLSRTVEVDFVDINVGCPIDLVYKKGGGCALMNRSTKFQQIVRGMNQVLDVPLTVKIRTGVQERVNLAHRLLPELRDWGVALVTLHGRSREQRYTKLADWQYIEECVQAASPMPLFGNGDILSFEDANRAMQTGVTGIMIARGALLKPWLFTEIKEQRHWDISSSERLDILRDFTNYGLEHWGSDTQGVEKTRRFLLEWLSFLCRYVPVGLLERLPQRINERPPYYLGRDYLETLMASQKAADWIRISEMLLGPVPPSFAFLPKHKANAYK
Chain of UniProt Q8N5C7 (Q8N5C7 whole entry, looked up): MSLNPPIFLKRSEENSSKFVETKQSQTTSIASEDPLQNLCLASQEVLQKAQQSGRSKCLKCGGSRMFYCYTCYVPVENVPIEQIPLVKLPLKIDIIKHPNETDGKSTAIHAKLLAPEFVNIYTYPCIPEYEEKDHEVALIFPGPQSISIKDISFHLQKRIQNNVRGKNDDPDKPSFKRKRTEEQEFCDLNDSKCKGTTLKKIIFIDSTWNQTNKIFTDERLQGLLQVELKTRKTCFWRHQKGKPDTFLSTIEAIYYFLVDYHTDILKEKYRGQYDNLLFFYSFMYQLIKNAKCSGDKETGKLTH

Compound in one assay: C1=CC(=C(C=C1Cl)C2=NC3=NC=CN=C3C(=N2)NC4=CC=NC=C4)F
The assay is described as follows: log2 fold change, soluble protein after heating vs DMSO (PISA); higher = thermal stabilisation; K562 cells, 10 uM, 30 min; active = over 0.2 and 3.5 SD of the protein, either way, in both replicates (recomputed). Put shortly: (§1)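 K562 cells at 2×10^6 cells/mL were exposed to 10 μM compound for 30 min, then aliquots were heated for 3 min across 48°C-58°C, pooled, and extracted in PBS containing 0.5% NP-40 at 4°C. The supernatant after 21,000xg for 90 min was taken as soluble protein and measured by TMTpro 16plex LC-MS/MS with channel sums equalised. Thermal stability is reported relative to control samples, with values from duplicates. Fold changes are given on a log2 scale.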
EIF2AK3 (UniProt Q9NZJ5): the log2 fold change was 0.091.
For DCUN1D1 (UniProt Q96GG9), the log2 fold change is 0.041.
As to EIF3J isoform 2 (UniProt O75822), the log2 fold change was 0.029.
On to DCAF10 (UniProt Q5QP82), for which the log2 fold change is 0.021.
On the same count and under the same terms, with DENND10 (UniProt Q8TCE6) the figure was -0.049; with EIF2AK1 (UniProt Q9BQI3), -0.042.
As to FAM3A (UniProt P98173), the log2 fold change was -0.067.
For the target ELOVL5 isoform 2 (UniProt Q9NYP7), the log2 fold change was -0.087.
As to DEGS1 (UniProt O15121), the log2 fold change was -0.113.
Regarding DHCR7 (UniProt Q9UBM7), the log2 fold change was -0.095.
On the same count and under the same terms, for EIF3J (UniProt O75822) the value was 0.068; for E2F4 (UniProt Q16254), 0.019.
As to DOHH (UniProt Q9BU89), the log2 fold change was -0.046.
ERLIN2 (UniProt O94905): the log2 fold change is -0.054.
Same read-out and setting: for DPYSL2 (UniProt Q16555) the value was 0.099; for ELAC1 (UniProt Q9H777), 0.04.
In the case of EEF1A1 (UniProt P68104), the log2 fold change was 0.051.
For EHBP1L1 (UniProt Q8N3D4), the log2 fold change was 0.06.
Same read-out and setting: for EXOC8 (UniProt Q8IYI6) the value was -0.042; for DYNC1I2 isoform 2 (UniProt Q13409), 0.057.
Turning to DTWD1 (UniProt Q8N5C7), the log2 fold change is 0.002.
The same measure, in the same setting: for ERCC6 (UniProt Q03468) the value was 0.028; for CUX1 isoform 3 (UniProt P39880), 0.034; for ELOVL7 (UniProt A1L3X0), -0.065.
For the target DUS3L (UniProt Q96G46), the log2 fold change is 0.118.
Take EIF2S3 (UniProt P41091): the log2 fold change was -0.18.
On the same count and under the same terms, for EGR1 (UniProt P18146) the value was 0.071; for DDX27 (UniProt Q96GQ7), -0.287.
Consider EED, A0A5F9ZI63, for which the log2 fold change is -0.04.
In the case of ELF1 (UniProt P32519), the log2 fold change was 0.068.
Regarding EZH2 isoform 2 (UniProt Q15910), the log2 fold change was 0.163.
Regarding DNM2 (UniProt P50570), the log2 fold change was 0.01.
Same read-out and setting: with EXOSC10 (UniProt Q01780) the figure was 0.136; with FAM117B (UniProt Q6P1L5), -0.134.
As for DBN1 isoform 3 (UniProt Q16643), the log2 fold change is -0.028.
In the case of EIF4A1 (UniProt P60842), the log2 fold change was 0.047.

Compound in the next assay: C1=CC(=CC=C1C2=NC3=C(N2)C=C(C=C3)C(=O)N)OC4=CC=C(C=C4)Cl
Described as above. The method in brief: as §1
On to EIF2AK3 (UniProt Q9NZJ5), for which the log2 fold change was -0.222.
DCUN1D1 (UniProt Q96GG9): the log2 fold change was -0.009.
As to EIF3J isoform 2 (UniProt O75822), the log2 fold change is 0.005.
With DCAF10 (UniProt Q5QP82), the log2 fold change was 0.029.
Take DENND10 (UniProt Q8TCE6): the log2 fold change is -0.08.
Regarding EIF2AK1 (UniProt Q9BQI3), the log2 fold change is 0.
The same measure, in the same setting: for FAM3A (UniProt P98173) the value was 0.029.
As to ELOVL5 isoform 2 (UniProt Q9NYP7), the log2 fold change is -0.005.
With DEGS1 (UniProt O15121), the log2 fold change was 0.145.
On to DHCR7 (UniProt Q9UBM7), for which the log2 fold change was -0.056.
For the target EIF4G3 isoform 3 (UniProt O43432), the log2 fold change is -0.083.
For the target EIF3J (UniProt O75822), the log2 fold change was -0.033.
The same measure, in the same setting: for E2F4 (UniProt Q16254) the value was -0.003; for DOHH (UniProt Q9BU89), 0.
On to ERLIN2 (UniProt O94905), for which the log2 fold change is -0.014.
Still for that read-out and setting: for DPYSL2 (UniProt Q16555) the value was 0.072.
On the same count and under the same terms, with ELAC1 (UniProt Q9H777) the figure was -0.061; with EEF1A1 (UniProt P68104), 0.062.
Same read-out and setting: with EHBP1L1 (UniProt Q8N3D4) the figure was -0.005; with EXOC8 (UniProt Q8IYI6), -0.056; with DYNC1I2 isoform 2 (UniProt Q13409), -0.056.
On to DTWD1 (UniProt Q8N5C7), for which the log2 fold change is -0.122.
Consider DOLPP1 (UniProt Q86YN1), for which the log2 fold change was 0.009.
Turning to ERCC6 (UniProt Q03468), the log2 fold change was -0.063.
Same read-out and setting: for CUX1 isoform 3 (UniProt P39880) the value was -0.015.
With ELOVL7 (UniProt A1L3X0), the log2 fold change was 0.009.
As for DUS3L (UniProt Q96G46), the log2 fold change was 0.059.
For EIF2S3 (UniProt P41091), the log2 fold change was -0.004.
Take EGR1 (UniProt P18146): the log2 fold change was 0.176.
On the same count and under the same terms, for DDX27 (UniProt Q96GQ7) the value was 0.015.
Turning to EED, A0A5F9ZI63, the log2 fold change is 0.028.
Same read-out and setting: with ELF1 (UniProt P32519) the figure was 0.028.
With EZH2 isoform 2 (UniProt Q15910), the log2 fold change was 0.084.
Same read-out and setting: for DNM2 (UniProt P50570) the value was -0.025.
Turning to EXOSC10 (UniProt Q01780), the log2 fold change was 0.008.
Take FAM117B (UniProt Q6P1L5): the log2 fold change is 0.079.
Turning to DBN1 isoform 3 (UniProt Q16643), the log2 fold change is 0.039.
As to EIF4A1 (UniProt P60842), the log2 fold change was -0.023.
Same read-out and setting: for FAM241A (UniProt Q8N8J7) the value was 0.044.

The values above are taken from the supplement of paper PMC10849652.
